PubChem BioAssay AID1159580 (chemical genetic matrix, 2015)
Values joined by “and” are separate entries in the source; they are usually repeats but may differ in a detail not shown here. Equal entries are not always repeated. The whole screen tested about 5,500 compounds, of which about 2,000 (36%) were called active. About 18% were inconclusive and are not listed. No stated cut-off is given here; in the data, active means normalized growth mostly below about 0.91 (no sharp cut-off); inconclusive means no clear call, values can overlap the other calls; inactive means mostly above about 0.92. This is one part of the list.

Assay: chemical genetic growth profiling, strain panel (AID 1159580);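 further: tested at 20 µM; growth read once vehicle control cultures reached saturation at 30 °C; 1 = growth at the plate median or of vehicle wells; lower values mean less growth of the strain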
Conditions: S. cerevisiae deletion strains, growth OD
[1] = locus YPL241C, strain CIN2, active compounds read low

Measured: normalized growth

C[C@]12C[C@H](O)[C@H]3[C@@H](CCC4=CC(=O)CC[C@@]43C)[C@@H]1CC[C@@H]2C(=O)CO
inactive: locus YAL040C, strain CLN3, active compounds read low 1.05 | locus YDR150W, strain NUM1, active compounds read low 1 | locus YDR363W, strain ESC2, active compounds read low 0.999 | locus YER002W, strain NOP16, active compounds read low 1.01 | locus YGR078C, strain PAC10, active compounds read low 1 | locus YNL175C, strain NOP13, active compounds read low 1.02 | locus YNL197C, strain WHI3, active compounds read low 1.02 | locus YNL224C, strain SQS1, active compounds read low 1.02 | locus YOR083W, strain WHI5 (second series), active compounds read low 1.02 | [1] 1

CC(=O)OCC(=O)[C@@]1(O)CCC2C3CCC4=CC(=O)CC[C@]4(C)C3C(=O)C[C@@]21C (stereo not given in full)
inactive: locus YAL021C, strain ccr4, active compounds read low 0.988 | locus YAL026C, strain drs2, active compounds read low 1.01 | locus YAL030W, strain snc1, active compounds read low 0.985 | locus YBL061C, strain skt5, active compounds read low 0.965 | locus YBR009C, strain hhf1, active compounds read low 0.998 | locus YBR021W, strain FUR4, active compounds read low 1.01 | locus YBR023C, strain chs3, active compounds read low 0.989 | locus YBR171W, strain sec66, active compounds read low 0.969 | locus YBR229C, strain ROT2, active compounds read low 1.01 | locus YBR231C, strain swc5, active compounds read low 0.951 | locus YBR279W, strain paf1, active compounds read low 0.997 | locus YCL011C, strain gbp2, active compounds read low 1.01 | locus YCL016C, strain dcc1, active compounds read low 1.02 | locus YCL029C, strain bik1, active compounds read low 1.03 | locus YCL061C, strain MRC1, active compounds read low 0.982 | locus YCL069W, strain vba3, active compounds read low 0.98 | locus YCR088W, strain abp1, active compounds read low 0.98 | locus YDL005C, strain med2, active compounds read low 0.973 | locus YDL035C, strain GPR1, active compounds read low 1 | locus YDL040C, strain nat1, active compounds read low 0.963 | locus YDL074C, strain BRE1, active compounds read low 1.01 | locus YDL101C, strain DUN1, active compounds read low 1.01 | locus YDL134C, strain PPH21, active compounds read low 1 | locus YDL185W, strain tfp1, active compounds read low 1.03 | locus YDL192W, strain arf1, active compounds read low 1.03 | locus YDR001C, strain nth1, active compounds read low 0.974 | locus YDR069C, strain doa4, active compounds read low 0.98 | locus YDR101C, strain arx1, active compounds read low 1.02 | locus YDR137W, strain rgp1, active compounds read low 1 | locus YDR159W, strain sac3, active compounds read low 0.963 | locus YDR162C, strain NBP2, active compounds read low 1.01 | locus YDR195W, strain ref2 0.913 | locus YDR297W, strain sur2, active compounds read low 0.989 | locus YDR318W, strain mcm21, active compounds read low 1.01 | locus YDR334W, strain swr1, active compounds read low 0.968 | locus YDR335W, strain msn5, active compounds read low 0.969 | locus YDR388W, active compounds read low 1.03 | locus YDR392W, strain spt3, active compounds read low 1.04 | locus YDR502C, strain sam2, active compounds read low 1.04 | locus YEL003W, strain gim4, active compounds read low 0.968 | locus YEL037C, strain rad23, active compounds read low 0.976 | locus YEL061C, strain CIN8 (second series), active compounds read low 0.983 | locus YEL061C, strain CIN8, active compounds read low 1.01 | locus YER015W, strain faa2, active compounds read low 0.992 | locus YER016W, strain bim1, active compounds read low 0.988 | locus YER110C, active compounds read low 1.04 | locus YER111C, strain swi4, active compounds read low 0.971 | locus YER155C, strain BEM2 (second series), active compounds read low 0.97 | locus YER155C, strain BEM2, active compounds read low 1 | locus YER167W, strain BCK2, active compounds read low 1.01 | locus YFR010W, strain ubp6, active compounds read low 0.977 | locus YGL078C, strain dbp3, active compounds read low 1.03 | locus YGL086W, strain mad1, active compounds read low 0.994 | locus YGL167C, strain pmr1, active compounds read low 0.952 | locus YGL173C, strain kem1, active compounds read low 0.955 | locus YGL227W, strain vid30, active compounds read low 0.983 | locus YGL240W, strain doc1, active compounds read low 0.962 | locus YGL248W, strain PDE1, active compounds read low 1.02 | locus YGL253W, strain hxk2, active compounds read low 0.981 | locus YGR135W, strain pre9, active compounds read low 1.03 | locus YGR252W, strain gcn5, active compounds read low 1.05 | locus YHR013C, strain ard1, active compounds read low 0.991 | locus YHR027C, strain rpn1, active compounds read low 1 | locus YHR030C, strain SLT2, active compounds read low 1 and 0.999 | locus YHR079C, strain IRE1 (second series), active compounds read low 1.03 | locus YHR079C, strain IRE1, active compounds read low 0.996 | locus YHR094C, strain hxt1, active compounds read low 1.02 | locus YHR129C, strain ARP1, active compounds read low 1 | locus YHR142W, strain chs7, active compounds read low 0.978 | locus YHR200W, strain rpn10, active compounds read low 1.03 | locus YIL066C, strain RNR3, active compounds read low 1.01 | locus YIL073C, strain SPO22, active compounds read low 1.06 | locus YIL125W, strain kgd1, active compounds read low 1.02 | locus YIR030C, strain dcg1, active compounds read low 1.03 | locus YJL092W, strain hpr5, active compounds read low 0.968 | locus YJL095W, strain BCK1 (second series), active compounds read low 0.992 | locus YJL095W, strain BCK1, active compounds read low 1.02 | locus YJL115W, strain asf1, active compounds read low 0.985 | locus YJL129C, strain trk1, active compounds read low 0.922 | locus YJL134W, strain LCB3, active compounds read low 1.01 | locus YJL154C, strain vps35, active compounds read low 0.963 | locus YJL164C, strain tpk1, active compounds read low 1 | locus YJL166W, strain qcr8, active compounds read low 0.966 | locus YJL168C, strain set2, active compounds read low 1.03 | locus YJL187C, strain SWE1 (second series), active compounds read low 1.01 | locus YJR043C, strain POL32, active compounds read low 0.993 | locus YJR066W, strain TOR1, active compounds read low 0.973 | locus YJR075W, strain HOC1, active compounds read low 1.01 | locus YKL009W, strain mrt4, active compounds read low 1.02 | locus YKL068W, active compounds read low 1.02 | locus YKL085W, strain MDH1 (second series), active compounds read low 1.02 | locus YKL085W, strain MDH1, active compounds read low 1.02 | locus YKL160W, strain elf1, active compounds read low 0.961 | locus YKR001C, strain vps1, active compounds read low 1.04 | locus YKR026C, strain gcn3, active compounds read low 0.974 | locus YKR091W, strain srl3, active compounds read low 0.974 | locus YLL001W, strain dnm1, active compounds read low 0.93 | locus YLL026W, active compounds read low 0.994 | locus YLL041C, strain sdh2, active compounds read low 0.98 | locus YLR027C, strain aat2, active compounds read low 0.961 | locus YLR039C, strain RIC1, active compounds read low 1 | locus YLR058C, strain SHM2, active compounds read low 1.01 | locus YLR102C, strain apc9, active compounds read low 1.03 | locus YLR113W, strain HOG1, active compounds read low 0.986 | locus YLR221C, strain rsa3, active compounds read low 1.01 | locus YLR258W, strain gsy2, active compounds read low 0.995 | locus YLR262C, strain YPT6 (second series), active compounds read low 0.951 | locus YLR262C, strain YPT6, active compounds read low 1.05 | locus YLR268W, strain sec22, active compounds read low 1.04 | locus YLR320W, strain mms22, active compounds read low 0.993 | locus YLR330W, strain CHS5, active compounds read low 1.01 | locus YLR342W, strain FKS1 (second series), active compounds read low 0.987 | locus YLR342W, strain FKS1, active compounds read low 0.963 | locus YLR357W, strain rsc2, active compounds read low 0.974 | locus YLR370C, strain arc18, active compounds read low 0.973 | locus YLR371W, strain rom2, active compounds read low 1.02 | locus YLR384C, strain iki3, active compounds read low 0.974 | locus YLR418C, strain cdc73, active compounds read low 1.08 | locus YML016C, strain PPZ1, active compounds read low 1.01 | locus YML032C, strain rad52, active compounds read low 1.04 | locus YML120C, strain ndi1, active compounds read low 0.967 | locus YML124C, strain tub3, active compounds read low 1.03 | locus YMR058W, strain fet3, active compounds read low 0.971 | locus YMR078C, strain ctf18, active compounds read low 1.04 | locus YMR125W, strain sto1, active compounds read low 0.988 | locus YMR129W, active compounds read low 0.991 | locus YMR205C, strain PFK2, active compounds read low 0.983 | locus YMR223W, strain ubp8, active compounds read low 1.04 | locus YMR231W, strain pep5, active compounds read low 0.972 | locus YMR263W, strain SAP30, active compounds read low 1.01 | locus YMR307W, strain GAS1, active compounds read low 0.923 | locus YNL067W, strain RPL9B, active compounds read low 1.01 | locus YNL071W, strain lat1, active compounds read low 1.01 | locus YNL153C, strain GIM3, active compounds read low 1.01 | locus YNL183C, strain NPR1, active compounds read low 0.953 | locus YNL209W, strain ssb2, active compounds read low 0.998 | locus YNL233W, strain BNI4, active compounds read low 1.01 | locus YNL248C, strain rpa49, active compounds read low 1 | locus YNL250W, strain rad50, active compounds read low 1.05 | locus YNL271C, strain bni1, active compounds read low 1.04 | locus YNL298W, strain CLA4, active compounds read low 1.02 | locus YNL307C, strain MCK1, active compounds read low 1.02 | locus YNL322C, strain KRE1 (second series), active compounds read low 0.969 | locus YNL322C, strain KRE1, active compounds read low 1.01 | locus YNR049C, strain mso1, active compounds read low 0.977 | locus YNR052C, strain pop2, active compounds read low 1.02 | locus YOL012C, strain htz1 1.93 | locus YOL147C, strain pex11, active compounds read low 1.04 | locus YOR001W, strain rrp6, active compounds read low 0.951 | locus YOR061W, strain CKA2, active compounds read low 1.01 | locus YOR069W, strain VPS5, active compounds read low 1.01 | locus YOR070C, strain gyp1, active compounds read low 0.993 | locus YOR080W, strain dia2, active compounds read low 0.956 | locus YOR083W, strain WHI5, active compounds read low 0.959 | locus YOR106W, strain vam3, active compounds read low 0.966 | locus YOR136W, strain idh2, active compounds read low 1.03 | locus YOR144C, strain elg1, active compounds read low 1.02 | locus YOR184W, strain ser1, active compounds read low 1.05 | locus YOR231W, strain MKK1, active compounds read low 0.995 | locus YOR265W, strain rbl2, active compounds read low 0.991 | locus YOR270C, strain vph1, active compounds read low 0.978 | locus YOR290C, strain snf2, active compounds read low 1.01 | locus YOR316C, strain cot1, active compounds read low 1.03 | locus YPL051W, strain arl3, active compounds read low 0.989 | locus YPL055C, strain LGE1, active compounds read low 1 | locus YPL078C, strain atp4, active compounds read low 0.933 | locus YPL106C, strain sse1, active compounds read low 1.02 | locus YPL240C, strain hsp82, active compounds read low 0.984 | [1] 1 | locus YPL256C, strain CLN2, active compounds read low 0.962 | locus YPR119W, strain clb2, active compounds read low 1.03 | locus YPR141C, strain kar3, active compounds read low 1.04 | locus YPR163C, strain tif3, active compounds read low 1.05 | locus YPR167C, strain met16, active compounds read low 1.03 | strain wtn01, active compounds read low 1.04
